In PubChem BioAssay (NCATS):
Inconclusive results are not listed. A call without a number means that no potency is given here. Active and inactive are the calls of the source. Calls follow the shape of the dose curve; as a rule, active = well fitted inhibition curve with a large enough effect; inconclusive = small, poorly fitted or top-dose-only effect; inactive = flat fitted curve, though single readings scatter.

These compounds were tested against Aldehyde dehydrogenase, mitochondrial (Homo sapiens) (UniProt P05091) (assay: qHTS for Inhibitors of the Aldehyde Dehydrogenase Family (ALDH2) Primary screen (AID 2061308; also: nearly all actives have a fitted effect of over 55% in size)). Details: ALDH2 enzyme inhibition qHTS, 1536-well; series mostly up to 56 µM.

Row | SMILES | Potency
1 | Cc1ccc(C)n1-c1cccc(-c2nn[nH]n2)c1 | inactive
2 | O=C1CCCC2=C1C(c1[nH]ncc1Cl)N=C(Nc1cccnc1)N2 (configuration not stated) | inactive
3 | Cc1cc2c(s1)c1cnn(Cc3ccc(Cl)c(F)c3)c(=O)c1n2C | inactive
4 | O=C1c2ccccc2C(=O)N1c1ccc(Cl)cc1 | inactive
5 | Cc1cc(NS(=O)(=O)c2ccc(NC(=O)C(C)(C)c3ccc(Cl)c(Cl)c3)cc2)no1 | inactive
6 | COc1ccc(CC(=O)Nc2ccc(S(=O)(=O)Nc3cc(C)on3)cc2)cc1C | inactive
7 | Cc1ccc(-c2cnn(CC(=O)N(C)C(C)c3ccco3)c(=O)c2)cc1 (configuration not stated) | inactive
8 | CC(C)Nc1oc(-c2cccc3ccccc23)nc1C#N | inactive
9 | Cc1cn([C@H]2C[C@H](N[S+](=O)([O-])Cc3ccc([N+](=O)[O-])cc3)[C@@H](CO)O2)c(=O)[nH]c1=O | inactive
10 | CCCc1c(C(C)C)nc(C(C)C)c([C@@H](C)O)c1-c1ccc(F)cc1O | inactive
11 | Oc1ccc(/C=C/c2c(F)cccc2F)c2cccnc12 | inactive
12 | O=S(=O)(c1ccc(O)c2ncccc12)N1CCCCC1 | inactive
13 | CC(=O)O[C@@]1(C)[C@@H]2CC(=C(C)C)C(=O)C[C@@]2(C)CC[C@H]1OC(=O)C1(C)OC1C (some centres not stated) | inactive
14 | Cc1nc(CSc2ncnc3ccc(-c4ccc5c(c4)OCO5)cc23)cs1 | inactive
15 | Cc1ccc(C(=O)Oc2ccc(-c3nc4ccccc4[nH]3)cc2)cc1Br | inactive
16 | O=C(O)c1ccc2c(c1)C(=O)N([C@H](Cc1ccc(C(F)(F)F)cc1)C(=O)O)C2=O | inactive
17 | COc1ccc(CN2C(=O)c3ccccc3NC2c2ccc(OC)c(COc3c(C)cc(NC(C)=O)cc3C)c2)cc1 (configuration not stated) | inactive
18 | CN(C)c1cccc(-c2nccc(N3CCC(C(N)=O)CC3)n2)c1 | inactive
19 | Cn1c2ccsc2c2ncn(Cc3ccc(F)cc3)c(=O)c21 | inactive
20 | O=C(Nc1ccc(Cl)nc1)Nc1nnc(-c2ccncc2)s1 | inactive
21 | COc1cccc(CNc2ccc(S(=O)(=O)Nc3nc(C)cs3)cc2)c1O | inactive
22 | C#CCCC(=O)Nc1sc2c(c1-c1nc3ccccc3s1)CCNC2 | inactive
23 | Cc1ccnc(NC(=S)NCCNc2cccc(C(F)(F)F)c2)c1 | inactive
24 | Fc1cnc(-c2ccccc2C(F)F)nc1NCc1ccc(-c2ccn[nH]2)cc1 | inactive
25 | Cc1ccc(S(=O)(=O)Nc2cnccc2C(=O)Nc2ccccc2)cc1 | inactive
26 | COc1cccc(C2c3c(ncn(-c4cccc(C)c4)c3=N)Oc3ccc4ccccc4c32)c1 (configuration not stated) | inactive
27 | COc1cccc(C2c3c(ncn(Cc4cccs4)c3=N)Oc3ccc4ccccc4c32)c1 (configuration not stated) | inactive
